Activity increase over dofetilide control, less the hit threshold data for 105 molecules are collected here from PubChem BioAssay AID1835 (Johns Hopkins Ion Channel Center, 2009).

Among all 2,400 compounds or so, about 750 (31%) were called active.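 Rule for the calls: active = median signal gain over dofetilide-blocked control wells reaching their mean plus 3 SD, so readout 1 at least 0; inactive = the rest.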 The list shows a part of the results.

In the assay the target is Voltage-gated inwardly rectifying potassium channel KCNH2 (Homo sapiens) (UniProt Q12809). In words: modulators restoring hERG flux under dofetilide – cell-based, thallium flux, duplicate retest, dofetilide IC70, confirmation (AID 1835). Particulars: hERG cell line, FluxOR thallium flux, dofetilide-blocked; at 10 µM; active compounds read high. (hERG is a cardiac potassium channel; its block is linked to QT prolongation.)
Chain of Voltage-gated inwardly rectifying potassium channel KCNH2 (Homo sapiens) (Q12809 whole entry, looked up): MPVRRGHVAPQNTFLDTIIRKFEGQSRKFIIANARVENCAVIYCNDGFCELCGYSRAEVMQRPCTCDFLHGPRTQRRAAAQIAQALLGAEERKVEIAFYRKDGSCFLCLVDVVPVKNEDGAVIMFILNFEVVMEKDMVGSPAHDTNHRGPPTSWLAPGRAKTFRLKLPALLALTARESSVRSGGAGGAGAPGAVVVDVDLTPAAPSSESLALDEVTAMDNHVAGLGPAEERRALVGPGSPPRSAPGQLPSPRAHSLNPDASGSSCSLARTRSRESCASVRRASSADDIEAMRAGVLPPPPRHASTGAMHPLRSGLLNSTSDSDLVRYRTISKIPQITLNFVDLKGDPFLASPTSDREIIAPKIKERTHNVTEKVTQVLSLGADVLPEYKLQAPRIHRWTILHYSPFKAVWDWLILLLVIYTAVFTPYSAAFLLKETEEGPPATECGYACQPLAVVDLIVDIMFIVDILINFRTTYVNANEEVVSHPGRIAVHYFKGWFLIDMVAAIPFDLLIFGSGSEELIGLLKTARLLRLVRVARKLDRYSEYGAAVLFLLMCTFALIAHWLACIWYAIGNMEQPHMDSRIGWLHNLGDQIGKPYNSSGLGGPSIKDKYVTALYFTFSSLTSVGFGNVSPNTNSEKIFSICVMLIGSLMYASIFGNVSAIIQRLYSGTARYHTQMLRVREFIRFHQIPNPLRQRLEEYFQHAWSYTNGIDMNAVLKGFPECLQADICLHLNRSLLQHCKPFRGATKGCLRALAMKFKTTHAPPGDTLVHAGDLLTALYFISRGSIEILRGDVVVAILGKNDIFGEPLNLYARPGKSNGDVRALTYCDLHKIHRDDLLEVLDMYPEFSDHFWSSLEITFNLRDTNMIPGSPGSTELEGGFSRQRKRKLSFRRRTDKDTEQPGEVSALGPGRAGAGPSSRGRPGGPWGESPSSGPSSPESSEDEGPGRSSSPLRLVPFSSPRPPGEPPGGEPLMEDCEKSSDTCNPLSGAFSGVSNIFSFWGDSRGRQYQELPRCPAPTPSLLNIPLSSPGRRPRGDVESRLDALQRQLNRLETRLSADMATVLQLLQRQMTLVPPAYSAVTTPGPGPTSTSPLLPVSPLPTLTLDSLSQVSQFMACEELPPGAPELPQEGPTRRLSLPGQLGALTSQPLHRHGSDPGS
Consider `C=CCSc1nc2sc3c(c2c(=O)n1CC)CCc1ccccc1-3`, for which the activity increase over dofetilide control, less the hit threshold was -4% (inactive).

Regarding `Cc1nn(C)c(C(=O)NC(=S)Nc2ccc([N+](=O)[O-])cc2)c1Cl`, the activity increase over dofetilide control, less the hit threshold was 18% (active). The same measure for `COc1ccc(CNC(=O)C2CCCN2)cc1OC` (stereo not given): -14% (inactive); for `COc1ccc(C)cc1NC(=O)C(=O)NNC(=O)c1ccco1`: 55% (active). `Nc1cc(-c2ccc(Br)cc2)[nH]n1`: the activity increase over dofetilide control, less the hit threshold was -11% (inactive). `O=C(Nc1nc(=O)c2ccccc2s1)c1ccc(Cl)cc1`: the activity increase over dofetilide control, less the hit threshold was 46% (active). The value for `COc1cc(/C=C2/SC(=S)N(CC(=O)O)C2=O)ccc1OCC(=O)Nc1ccc(C)c(C)c1` was 89% (active); that for `S=c1nc(Cc2ccccc2)[nH]c2ccccc12` was 78% (active). For the molecule `CSc1nc(=S)cc(C)[nH]1`, the activity increase over dofetilide control, less the hit threshold was 5% (active). The value for `C/C(CC(=O)Nc1ccccn1)=N\NC(=O)C(=O)Nc1cccc(Cl)c1C` was -6% (inactive); that for `CC(C)(C)C1(O)CC(C(F)(F)F)=NN1C(=O)Cc1ccc([N+](=O)[O-])cc1` (stereo not given) was -19% (inactive); that for `Fc1ccccc1N1CCN(c2cnc3ccccc3n2)CC1` was -9% (inactive). Regarding `CCC1CCc2c(sc(NC(=O)C3CC=CCC3C(=O)O)c2C#N)C1` (stereo not given), the activity increase over dofetilide control, less the hit threshold is 2% (active).

On to `CCCCNC(=S)NC(=O)c1ccc([N+](=O)[O-])cc1`, for which the activity increase over dofetilide control, less the hit threshold was -4% (inactive). The same measure for `Cc1ccc(Cn2c(=S)[nH]c3ccccc3c2=O)cc1`: 3% (active); for `CCN(CC)S(=O)(=O)c1ccc2[nH]c(=O)cc(C(=O)Nc3cccc(C(C)=O)c3)c2c1`: -4% (inactive). Regarding `O=C(CSc1cccc[n+]1[O-])C12CC3CC(CC(C3)C1)C2`, the activity increase over dofetilide control, less the hit threshold was -11% (inactive). The same measure for `CC(=O)c1c(C)[nH]c(-c2ccccc2)nc1=S`: -4% (inactive); for `COc1ccc(C(CC(=O)N2CCOCC2)c2c(O)cc(OC)cc2OC)cc1` (stereo not given): -13% (inactive); for `COc1ccc(CCNC(=O)Cn2c(=O)n(-c3ccc(F)cc3)c(=O)c3sccc32)cc1OC`: -10% (inactive). The value for `O=C(NC(=S)Nc1nc2c(s1)CCCC2)c1ccc(C(=O)c2ccccc2)cc1` was -3% (inactive).

For the molecule `O=C(N/N=C/c1ccc2cccc(OCc3ccccc3)c2n1)c1ccc(Br)cc1`, the activity increase over dofetilide control, less the hit threshold is -9% (inactive). Regarding `CCOC(=O)c1nnn(CC(=O)Nc2cccc(F)c2)c1C(=O)OCC`, the activity increase over dofetilide control, less the hit threshold was -1% (inactive). For `Cc1cc(-c2csc3nc[nH]c(=S)c23)cc(C)c1C`, the activity increase over dofetilide control, less the hit threshold is 14% (active). With `O=S(=O)(Nc1ccc(Cc2ccncc2)cc1)c1ccc(Cl)c(Cl)c1`, the activity increase over dofetilide control, less the hit threshold was -6% (inactive). The same measure for `COc1ccc(NC(=S)NC(=O)c2csnn2)cc1`: 23% (active). The value for `O=C(Nc1ccccc1C(=O)O)c1cccc(NC(=O)c2ccco2)c1` was -3% (inactive); that for `Cc1c(C(=O)N/N=C/c2ccccn2)nnn1-c1nonc1N` was -14% (inactive); that for `CCc1ccc2c(c1)c(N=NC1=NC(=O)CS1)c(O)n2CC` was 39% (active).

Regarding `CSc1nc2ccc(S(=O)(=O)N3CCc4ccccc43)cc2s1`, the activity increase over dofetilide control, less the hit threshold is 0% (inactive). The value for `CCOc1ccc(S(=O)(=O)N2CCN(Cc3ccc4c(c3)OCO4)CC2)cc1C` was -31% (inactive); that for `COc1cccc(C=NCCCN=Cc2cccc(OC)c2O)c1O` was 9% (active).

With `CCCN(Cc1ccccc1)C(=S)NC(=O)c1ccccc1[N+](=O)[O-]`, the activity increase over dofetilide control, less the hit threshold is 52% (active). The same measure for `CC(C)C12CN3CC(C(C)C)(CN(C1)C31C(=O)Nc3ccccc31)C2=O` (stereo not given): -24% (inactive); for `COc1ccc(NC(=O)c2cn(-c3ccccc3)nc2-c2ccncc2)cc1`: 40% (active). For `CCOC(=O)C1=C(c2ccccc2)NC(=O)NC1c1ccc(O)c(Cl)c1` (stereo not given), the activity increase over dofetilide control, less the hit threshold was 5% (active).

With `CC(C)(C)NC(=O)CN(C(=O)CS(=O)CC(=O)Nc1ccc(F)cc1)c1cccc(F)c1` (stereo not given), the activity increase over dofetilide control, less the hit threshold was -13% (inactive). The value for `COc1ccccc1C(=O)NNC(=S)NC(=O)c1sc2ccccc2c1Cl` was 43% (active); that for `CN(C(=O)c1cnccn1)c1nnc(-c2cnccn2)s1` was -15% (inactive); that for `C=CCN(CC=C)C(=S)NC(=O)c1ccc(-c2ccccc2)cc1` was -2% (inactive).

Consider `O=C(Cn1nc(-c2ccccc2)c2ccccc2c1=O)Nc1ccc(O)cc1`, for which the activity increase over dofetilide control, less the hit threshold was 24% (active).

For the molecule `Nc1nc2n(n1)C1(CCCCC1)C1=C(CCCC1)N2`, the activity increase over dofetilide control, less the hit threshold was -26% (inactive). The same measure for `Cc1ccc(NC(=O)C2C3CCC(O3)C2C(=O)O)cc1C` (stereo not given): -1% (inactive). Consider `CSC(=S)N/N=C/c1ccccc1`, for which the activity increase over dofetilide control, less the hit threshold was 34% (active). The same measure for `Cc1ccc(NC(=O)CSc2nnc(C3CC3)n2CC2CCCO2)c(C)c1` (stereo not given): -14% (inactive).

`O=C(N=C1SC2CS(=O)(=O)CC2N1c1cccc(Cl)c1Cl)C1CCCO1` (stereo not given): the activity increase over dofetilide control, less the hit threshold was -15% (inactive).

In the case of `CCC(C)Sc1nc2c([nH]c3ccccc32)c(=O)n1C` (stereo not given), the activity increase over dofetilide control, less the hit threshold was -5% (inactive). The value for `Cc1ccc(F)cc1CNC(=O)C1CCC(=O)N(C2CC2)C1` (stereo not given) was -7% (inactive). For the molecule `COC(=O)c1sccc1NC(=S)N1CCN(C)CC1`, the activity increase over dofetilide control, less the hit threshold is -19% (inactive). The same measure for `O=C(NC(=S)N1CCN(Cc2ccc3c(c2)OCO3)CC1)c1ccc(Cl)cc1`: 21% (active).

For `CCn1c(SCC(N)=O)nc2sc3c(c2c1=O)CCCC3`, the activity increase over dofetilide control, less the hit threshold was 3% (active). The same measure for `O=C(COc1ccc(S(=O)(=O)NCc2ccccc2)cc1Cl)NCC1CCCO1` (stereo not given): -26% (inactive); for `Cc1ccc(NC(=S)NC(=O)c2sc3ccccc3c2Cl)c(C(=O)O)c1`: -1% (inactive).

Regarding `Oc1c(Br)cc(Br)cc1C=Nc1ccc2[nH]ncc2c1`, the activity increase over dofetilide control, less the hit threshold is -2% (inactive).

Turning to `C/C(Nc1cccc(F)c1)=C(/C#N)C(N)=O`, the activity increase over dofetilide control, less the hit threshold was 2% (active). The same measure for `O=C(NCc1cccs1)C1CCC(CNS(=O)(=O)c2cccs2)CC1` (stereo not given): -16% (inactive).

For the molecule `CC(=O)N1c2ccc(N=Cc3cc(Br)cc(Br)c3O)cc2CC1C` (stereo not given), the activity increase over dofetilide control, less the hit threshold is -5% (inactive).

As to `Cc1cc(C)n(-c2nc3sc4c(c3c(=O)[nH]2)CCCC4)n1`, the activity increase over dofetilide control, less the hit threshold was -10% (inactive). `CCOc1ccc(CCNC(=O)Nc2ccccc2C)cc1OCC`: the activity increase over dofetilide control, less the hit threshold is -12% (inactive). `COc1ccc(-n2nc(C(=O)NCC(=O)NCc3ccc(F)cc3)c3ccccc3c2=O)cc1OC`: the activity increase over dofetilide control, less the hit threshold was -13% (inactive).

With `C=CCNC(=S)Nc1nc2c(cc1C(=O)OCC)CCCC2`, the activity increase over dofetilide control, less the hit threshold was -4% (inactive). For the molecule `O=C(CCc1ccccc1)NC(=S)Nc1cc(C(F)(F)F)ccc1N1CCOCC1`, the activity increase over dofetilide control, less the hit threshold was -14% (inactive). As for `O=C(COc1ccc(Br)cc1Br)NC(=S)N1CCCc2ccccc21`, the activity increase over dofetilide control, less the hit threshold is 6% (active).

Consider `O=c1[nH]c2ccc(S(=O)(=O)NCc3ccccc3)cc2[nH]1`, for which the activity increase over dofetilide control, less the hit threshold is -5% (inactive). On to `O=C(NC(=S)Nc1nc2ccccc2s1)c1cccs1`, for which the activity increase over dofetilide control, less the hit threshold is 52% (active).

With `Cc1[nH]n(-c2ccc(Cl)cc2)c(=O)c1/C=N/c1nnc(-c2ccccc2)s1`, the activity increase over dofetilide control, less the hit threshold is 106% (active).

Regarding `Clc1cccc(OCCCN2CCCC2)c1Cl`, the activity increase over dofetilide control, less the hit threshold was 2% (active). For `CCOc1ccc(C(=O)N(CN2CCCC2=O)c2ccc(C)cc2)cc1`, the activity increase over dofetilide control, less the hit threshold was 10% (active). The value for `COc1cccc(-n2nc(C(=O)O)c3ccccc3c2=O)c1` was 11% (active); that for `Cc1ccc(C(=O)NC(=S)N2CCN(c3cc(C)ccc3C)CC2)cc1` was -3% (inactive); that for `CC(=O)Nc1ccccc1C(=O)C(=O)Nc1ccccc1` was -23% (inactive). In the case of `CC1(OC(=O)C2CCCC2)C(=O)C=C2C=C(c3ccc(C#N)cc3)OC=C2C1=O` (stereo not given), the activity increase over dofetilide control, less the hit threshold was -18% (inactive).

For the molecule `CC(C)(C)NC(=O)C(=O)NNC(=O)COc1ccccc1`, the activity increase over dofetilide control, less the hit threshold is -4% (inactive). On to `N#Cc1ccc(-c2nc3ccc(Br)cc3c(=O)n2O)cc1`, for which the activity increase over dofetilide control, less the hit threshold is 1% (active).

For `S=c1[nH]c(-c2ccccc2)cs1`, the activity increase over dofetilide control, less the hit threshold was 66% (active). The same measure for `CCOC(=O)c1sc(=S)n2c1[nH]c(=O)c1ccc(C(=O)OC)cc12`: 51% (active); for `C/C(=N\O)C1CC(CC(=O)O)C1(C)C` (stereo not given): -13% (inactive); for `O=C(Nc1cccc(Br)c1)C1CCCC1`: -11% (inactive). The value for `Cc1cc(=O)[nH]c(N/N=C2/CCCC/C2=C\c2ccccc2)n1` was -9% (inactive).

`COc1cc(NS(=O)(=O)c2ccc(NC(=S)Nc3ccccc3)cc2)nc(OC)n1`: the activity increase over dofetilide control, less the hit threshold was -26% (inactive). Consider `COC(=O)c1ccc(-n2c(C)nc(=O)c(-c3ccccc3)c2C)cc1`, for which the activity increase over dofetilide control, less the hit threshold was -13% (inactive). Consider `O=c1c2cc(Br)ccc2nc(-c2cccc(C(F)(F)F)c2)n1O`, for which the activity increase over dofetilide control, less the hit threshold is 115% (active). As for `COc1ccc(C(=O)NC(=S)N2CCC(C)CC2)cc1Br`, the activity increase over dofetilide control, less the hit threshold is 26% (active). The value for `O=C(CC1NCCNC1=O)Nc1ccc([N+](=O)[O-])cc1` (stereo not given) was -17% (inactive); that for `O=C(COC(=O)c1cc[n+]([O-])cc1)Nc1cc([N+](=O)[O-])ccc1Cl` was -20% (inactive); that for `O=C(NCC(c1cccs1)N1CCOCC1)c1cc(S(=O)(=O)N2CCOCC2)ccc1F` (stereo not given) was -22% (inactive). As for `CCC(=O)Nc1ccc(C(=O)NNC(=O)c2cc([N+](=O)[O-])cc([N+](=O)[O-])c2)cc1`, the activity increase over dofetilide control, less the hit threshold was -13% (inactive). Turning to `CCCn1c(SCC(N)=O)nc2c(c1=O)C1(CCCC1)Cc1ccccc1-2`, the activity increase over dofetilide control, less the hit threshold is 2% (active).

Take `CCOC(=O)c1c(CC(C)C)csc1NC(=O)c1ccccc1C(=O)O`: the activity increase over dofetilide control, less the hit threshold is -13% (inactive). `O=C(c1cncc(Br)c1)N1CCc2ccccc2C1`: the activity increase over dofetilide control, less the hit threshold is -15% (inactive).

Consider `CCC(=O)N(CC)c1nc(-c2ccc(OC)cc2)cs1`, for which the activity increase over dofetilide control, less the hit threshold is 17% (active). Consider `O=S(=O)(NC(=S)NC1CCCCC1)c1ccc(Cl)cc1`, for which the activity increase over dofetilide control, less the hit threshold was 10% (active). The value for `Cc1ccc(S(=O)(=O)Nc2c(C)[nH]c(=O)[nH]c2=O)cc1C` was -13% (inactive); that for `CC(OC(=O)c1cc2c(s1)CCCCC2)C(=O)NC(N)=O` (stereo not given) was -5% (inactive). The value for `CC(C)Oc1ccc(CNC(=O)C2CCN(C(=O)N3CCOc4ccccc43)CC2)cc1` was -31% (inactive); that for `Cc1ccc(-c2nc3ccccc3c(=O)n2O)cc1` was 14% (active).

On to `CC(=O)c1n[nH]nc1NC(=O)c1ccccc1`, for which the activity increase over dofetilide control, less the hit threshold was -1% (inactive). In the case of `O=C(COC(=O)c1cc(S(=O)(=O)NCc2ccccc2)ccc1O)NCc1ccccc1`, the activity increase over dofetilide control, less the hit threshold is -7% (inactive). For `COCCCn1c(=S)[nH]c2c(sc3ccccc32)c1=O`, the activity increase over dofetilide control, less the hit threshold is -3% (inactive). With `O=C(CCNS(=O)(=O)c1ccc(Cl)cc1)OCC(=O)N1CCN(C(=O)c2ccco2)CC1`, the activity increase over dofetilide control, less the hit threshold is -17% (inactive). The value for `O=C(Cn1cncn1)c1ccccc1Br` was -24% (inactive); that for `CC(NC(=O)C1CCN(S(=O)(=O)c2cccc3cccnc23)CC1)c1ccccc1` (stereo not given) was -15% (inactive); that for `CCCn1c(=S)[nH]c2ccc(C(F)(F)F)cc21` was -3% (inactive).

For the molecule `Nc1cc(N)nc(SCc2cc(=O)oc3cc4c(cc23)CCC4)n1`, the activity increase over dofetilide control, less the hit threshold was -35% (inactive). The same measure for `Nc1ccc(NC(=O)Nc2ccc(N)cc2)cc1`: -3% (inactive).
